Shown are actives, neighbours in structure and some others; about 1.5% of the full set was active somewhere.
RAD54 inh – RAD54 (human) branch migration inhibition; inhibition, % at 10.4 µM; 360,000 compounds, 0.14% hits; Q92698; RAD54 Holliday junction branch migration, FAM/BHQ fluorescence;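 active means mean normalized replicate activity at least 40 and at least half of replicates scoring 40 or more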;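 further: 0% = median of neutral control wells and 100% = median of positive control wells; inhibitors cause a drop in the FAM fluorescence signal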
Glyco luc inh – blocks N-linked glycosylation in D54 reporter cells | AID 588692 | 360,000 compounds, 0.23% hits | D54 ERlucT glycosylation luciferase reporter, 24 h; percent of 100 nM tunicamycin response | reporter increase, % at 12.5 µM;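 active means mean luciferase reporter signal, scaled so untreated is 0 and the glycosylation-blocking control 100, at or above a set limit in every replicate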;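 further: luciferase carries N-glycosylation sites so blocking glycosylation raises the light; 0% = median of neutral control wells and 100% = median of 100 nM tunicamycin wells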
FID counter – displaces DNA intercalator in HCV helicase counter-screen; 290,000 compounds, 0.17% hits; inhibition, % at 7.9 µM; DNA fluorescent intercalator displacement, fluorescence; in the data active means inhibition above about 37%;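 further: 0% = vehicle and 100% = reference compound; higher means more ethidium bromide displaced from hairpin DNA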
miR-122 sensor – inhibitors of miR-122 in Huh7 cells | Huh7 miR-122 Renilla luciferase sensor, 48 h; neutral wells = 0, positive control = 100 | 340,000 compounds, 0.3% hits | activation (reporter increase), % at 12.5 µM | AID 602342;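 active means mean replicate activation score at least 90 and every replicate individually at or above 90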;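 further: higher luciferase means less miR-122 activity so hits act as miR-122 inhibitors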
RAD52 inh – inhibitors of human RAD52 DNA annealing | 360,000 compounds, 0.46% hits | P43351 | recombinant RAD52 DNA annealing, FRET fluorescence | inhibition, % at 18.7 µM;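 active means every replicate showing at least 50% inhibition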
CendR NRP1 mod – modulators of CendR peptide binding to human neuropilin-1; inhibition, % at 25 µM; O14786; 360,000 compounds, 0.85% hits; AID 602438; FAM-RPARPAR peptide binding to NRP-1, fluorescence polarization;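 active means inhibition or corrected inhibition above about 18%, plus a signal ratio from 0.5 to 1.5, limit read from the data, passing the limit was not always enough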
Target sequence (O14786 whole entry, looked up): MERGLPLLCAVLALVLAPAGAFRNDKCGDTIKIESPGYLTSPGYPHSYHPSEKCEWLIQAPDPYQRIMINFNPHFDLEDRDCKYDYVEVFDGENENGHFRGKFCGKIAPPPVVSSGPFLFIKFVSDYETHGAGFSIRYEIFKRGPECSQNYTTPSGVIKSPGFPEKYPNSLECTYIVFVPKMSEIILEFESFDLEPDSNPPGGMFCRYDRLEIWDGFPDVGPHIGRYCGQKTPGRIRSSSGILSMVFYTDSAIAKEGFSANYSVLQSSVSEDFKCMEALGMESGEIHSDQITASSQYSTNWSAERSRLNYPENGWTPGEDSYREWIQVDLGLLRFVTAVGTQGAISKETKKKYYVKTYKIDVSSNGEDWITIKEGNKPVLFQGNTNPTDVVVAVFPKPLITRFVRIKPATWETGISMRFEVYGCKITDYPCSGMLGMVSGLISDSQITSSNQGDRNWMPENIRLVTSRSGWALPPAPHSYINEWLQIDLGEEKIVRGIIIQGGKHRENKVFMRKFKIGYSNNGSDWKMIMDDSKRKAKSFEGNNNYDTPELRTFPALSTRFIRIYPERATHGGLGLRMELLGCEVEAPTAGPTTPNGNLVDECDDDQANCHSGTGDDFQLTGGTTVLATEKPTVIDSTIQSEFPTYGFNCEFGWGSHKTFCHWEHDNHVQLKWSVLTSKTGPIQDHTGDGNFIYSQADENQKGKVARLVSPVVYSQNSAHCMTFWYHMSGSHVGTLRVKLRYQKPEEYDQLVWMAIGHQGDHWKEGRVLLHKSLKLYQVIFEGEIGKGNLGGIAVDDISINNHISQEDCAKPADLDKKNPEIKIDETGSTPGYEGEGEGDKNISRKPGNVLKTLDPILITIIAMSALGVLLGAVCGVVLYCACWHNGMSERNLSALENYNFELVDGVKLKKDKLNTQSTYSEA
* hit, by the source's call; ! = a repeat was not active; [ ] = another dose, or the depositor's remark.

`O=C(NCCc1ccc(Cl)cc1)c1ccc(=O)[nH]c1` gave RAD54 inh -3, Glyco luc inh 0, FID counter -3, miR-122 sensor -3, RAD52 inh -11 and CendR NRP1 mod -4.
Screening O=c1c[n+]([O-])c2ccccc2n1OCc1c(F)cccc1F returned RAD54 inh -1, Glyco luc inh -1, FID counter -11, miR-122 sensor 111* and CendR NRP1 mod -9.
Screening C[C@@H]1CN([C@H](C)CO)C(=O)Cc2cc(NS(=O)(=O)c3ccc(F)cc3)ccc2O[C@H]1CN(C)C(=O)Nc1ccc(C(F)(F)F)cc1 returned RAD54 inh 3, miR-122 sensor 2[16.7 µM] and RAD52 inh -7.
`Cc1cccc(CN2CCN(C3CN(Cc4cn(Cc5ccc(Cl)cc5)nn4)S(=O)(=O)C3)CC2)c1` (configuration not stated) gave RAD52 inh -9 and CendR NRP1 mod 4.
For C#CCOCCOCCOCCNc1nc(N2CCN(C(=O)[C@H]([C@@H](C)CC)n3cc([C@@H](N)CO)nn3)CC2)nc(N2CCN(C(=O)[C@H](Cc3ccc(O)cc3)n3cc([C@@H](N)CC(C)C)nn3)CC2)n1 the results were RAD54 inh -5, Glyco luc inh 3, FID counter 41*, miR-122 sensor -4, RAD52 inh -5 and CendR NRP1 mod 3.
Screening CCNC(=O)C1CCCN1C(=O)C(CCCN=C(N)N)NC(=O)C(CC(C)C)NC(=O)C(Cc1cn(Cc2ccccc2)cn1)NC(=O)C(Cc1ccc(O)cc1)NC(=O)C(CO)NC(=O)C(Cc1c[nH]c2ccccc12)NC(=O)C(Cc1cnc[nH]1)NC(=O)C1CCC(=O)N1 (configuration not stated) returned RAD54 inh 4, Glyco luc inh -4, FID counter 44*, miR-122 sensor -2 and CendR NRP1 mod -1.
`O=C(CSc1nc(-c2ccccc2Cl)ns1)c1ccc(Cl)cc1` gave Glyco luc inh -2, FID counter -3 and CendR NRP1 mod 5.
`COc1ccc(C)cc1S(=O)(=O)NCCC1=CCCCC1` gave RAD54 inh 5, Glyco luc inh -2, FID counter -26, miR-122 sensor 93*, RAD52 inh 2 and CendR NRP1 mod 1.
For CCC(=O)N1CC2(C1)[C@H](c1ccccc1)[C@@H](CO)N2CC1CCCC1 the results were RAD52 inh 1.
Screening Cc1cc(O)c2c(c1)C(=O)c1cccc(O)c1C2=O returned FID counter -3 and RAD52 inh -26.
`Cc1ccccc1-c1ccc(C2[C@@H]3CN(S(=O)(=O)c4ccccc4)C[C@H]2N3)cc1` (some centres not stated) gave RAD52 inh -16.
For COc1ccc2c3c(n(C)c2c1)[C@@H](CO)N(C(=O)Cc1ccccc1)CC31CN(C(C)=O)C1 the results were RAD52 inh -8.
Screening Cc1ccccc1OCC(=O)NNC(=O)Nc1ccc(Cl)cc1 returned RAD54 inh 2, Glyco luc inh 13, FID counter -5, miR-122 sensor 144* and CendR NRP1 mod 18.
`COc1c2ccc(C(=O)NCc3cc(C(F)(F)F)cc(C(F)(F)F)c3)cc2nn1C` gave RAD54 inh 1, Glyco luc inh 0, FID counter -16, miR-122 sensor -5, RAD52 inh -1 and CendR NRP1 mod 28*.
COc1ccc(/C=C2\SC(=S)N(N3C(=O)CCC3=O)C2=O)cc1O was read as RAD54 inh -7, Glyco luc inh 0, FID counter -5, miR-122 sensor -7, RAD52 inh -65 and CendR NRP1 mod 36*.
Screening CCO[C@H]1OC(C(=O)NC2CC2)=C[C@@H](c2ccccc2)[C@@H]1CCCO returned RAD54 inh 16, Glyco luc inh 2, miR-122 sensor -8, RAD52 inh 13 and CendR NRP1 mod 26*.
For O=C(c1ccc(-c2cccc(C(F)(F)F)c2)o1)N1CCCC(C(F)(F)F)C1 (configuration not stated) the results were RAD54 inh -1, Glyco luc inh -2, RAD52 inh 0 and CendR NRP1 mod 22*.
For O=C1CCCCN1CCc1c[nH]c2ccccc12 the results were RAD54 inh 8, Glyco luc inh 1, FID counter -10, miR-122 sensor -3 and CendR NRP1 mod 1.
For C[C@H]1CN([C@@H](C)CO)C(=O)c2cccc(NC(=O)Nc3ccccc3)c2O[C@@H]1CN(C)Cc1ccncc1 the results were RAD54 inh -7, miR-122 sensor 10[16.7 µM] and RAD52 inh 3.
O=c1c(-n2cncn2)c[nH]n1-c1cccc(Cl)n1 was read as Glyco luc inh 2, FID counter 12, miR-122 sensor 0, RAD52 inh -6 and CendR NRP1 mod 18*.
For Cc1noc(C)c1S(=O)(=O)Nc1ccc2c(c1)C(=O)N([C@H](C)CO)C[C@@H](C)[C@@H](CN(C)S(=O)(=O)c1ccc(F)cc1)OCCCC[C@@H](C)O2 the results were RAD54 inh -9, miR-122 sensor -5[16.7 µM] and RAD52 inh 57*.
Screening COCC(=O)Nc1ccc2c(c1)OC[C@@H](C)N(C(=O)CC1CC1)C[C@@H](C)[C@H](OC)CN(C)C2=O returned RAD54 inh -9 and RAD52 inh 3.
For COC(=O)c1cnc(Oc2ccc(NC(=O)NC(=O)c3ccccc3Cl)cc2)cc1C(F)(F)F the results were Glyco luc inh 4, FID counter -2, RAD52 inh 7 and CendR NRP1 mod 29*.
For Cc1ccc(C(=O)N/C(=C\c2ccco2)C(=O)NCCc2c[nH]c3ccccc23)cc1 the results were Glyco luc inh 30*, FID counter -22, RAD52 inh -47 and CendR NRP1 mod -12.
Screening O=C(CCSc1nnc2ccccn12)Nc1ccc2c(c1)OCO2 returned RAD54 inh -3, Glyco luc inh 1, FID counter -4, miR-122 sensor 0, RAD52 inh -1 and CendR NRP1 mod 23*.
Screening C[C@@H]1CN([C@@H](C)CO)C(=O)c2cc(C#CCc3ccccc3)cnc2O[C@@H]1CN(C)C(=O)C1CC1 returned RAD54 inh 3, miR-122 sensor 3[16.7 µM] and RAD52 inh -14.
`COc1cccc(S(=O)(=O)N2C[C@@H]3N[C@H](C2)C3c2ccc(/C=C/c3ccccc3)cc2)c1` (some centres not stated) gave RAD52 inh 58*!.
Screening COc1ccc(Br)cc1[C@H]1[C@H]2C=CC[C@@H](C)[C@@H]2C(=O)N1Cc1ccccc1 returned RAD54 inh 7, Glyco luc inh -1, miR-122 sensor -3, RAD52 inh 0 and CendR NRP1 mod 3.
`C/C=C/c1ccc2c(c1)O[C@@H](CN(C)C(=O)c1cccc(F)c1)[C@@H](C)CN([C@@H](C)CO)S2(=O)=O` gave RAD54 inh -2, miR-122 sensor 15[16.7 µM] and RAD52 inh -2.
CCN1C(=O)Nc2cccc3cccc1c23 was read as RAD54 inh 2, Glyco luc inh 30*, miR-122 sensor -3, RAD52 inh -3 and CendR NRP1 mod -4.
Screening COc1ccc(S(=O)(=O)N2CCC3(CC2)CN(Cc2ccccc2OC)[C@@H](CO)c2[nH]c4cc(OC)ccc4c23)cc1 returned RAD52 inh 52*.

Screening results deposited in PubChem BioAssay by several laboratories.
